This passage reports outcome and AC50 results from PubChem BioAssay (EPA / NIEHS).

Details in all cases: mRNA level, 48 h; actives raise or lower the signal
Read-out in assay [1]: ATP-citrate lyase (ACLY), ACLY (gene 47)
Description: LTEA_HepaRG_ACLY: Life Technologies and Expression Analysis (LTEA) Assay for ATP-citrate lyase (ACLY) using HepaRG (AID 2283466). The essentials: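 qRT-PCR readout of ACLY transcript after 48 h chemical treatment of HepaRG cells; expression normalized to three housekeeping genes. Eight-point half-log series, highest 100 uM, 0.5% DMSO vehicle. Gain or loss fitted against DMSO baseline.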

Read-out in assay [2]: Peroxisomal acyl-coenzyme A oxidase 1 (ACOX1) gene, ACOX1 (gene 51)
Description: LTEA_HepaRG_ACOX1: Life Technologies and Expression Analysis (LTEA) Assay for Peroxisomal acyl-coenzyme A oxidase 1 (ACOX1) gene using HepaRG (AID 2283467). The essentials: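 HepaRG, 48 h chemical exposure, 8-pt half-log series from 100 uM top, 0.5% DMSO vehicle, duplicates. Readout: ACOX1 mRNA by Fluidigm qRT-PCR, housekeeping-normalized; bidirectional fit vs DMSO baseline.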

Read-out in assay [3]: Alkaline Phosphatase, Placental (ALPP) gene, ALPP (gene 250)
The assay can be described thus: LTEA_HepaRG_ALPP: Life Technologies and Expression Analysis (LTEA) Assay for Alkaline Phosphatase, Placental (ALPP) gene using HepaRG (AID 2283468).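 For AC50: differentiated human HepaRG liver cells in serum-free induction medium; ALPP transcript by TaqMan qRT-PCR normalized to ACTB GAPDH and POLR2A.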 The method in brief: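 Using human liver HepaRG cells, chemicals are tested in duplicate over 48 h at half-log concentrations topping at 100 uM; phenobarbital 1 mM serves as induction control. ALPP mRNA change by qRT-PCR, bidirectional fit against vehicle.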

Read-out in assay [4]: Bcl-2 (BAD) gene, BAD (gene 572)
The assay can be described thus: LTEA_HepaRG_BAD: Life Technologies and Expression Analysis (LTEA) Assay for Bcl-2 (BAD) gene using HepaRG (AID 2283469). The essentials:
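HepaRG, 48 h exposure, 8-pt half-log curve from 100 uM in 0.5% DMSO, duplicates. Readout: TaqMan qRT-PCR for BAD mRNA, housekeeping-normalised (ACTB/GAPDH/POLR2A); gain or loss fitted against DMSO baseline.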

Read-out in assay [5]: adenosine kinase (ADK) gene, ADK (gene 132)
Description: LTEA_HepaRG_ADK: Life Technologies and Expression Analysis (LTEA) Assay for adenosine kinase (ADK) gene using HepaRG (AID 2283471). The essentials: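 Read-out is ADK transcript level measured by qRT-PCR and normalised to three housekeeping genes. Cells are human HepaRG, dosed for 48 h at up to 100 uM in 0.5% DMSO. Gain or loss of signal is fitted against DMSO controls.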

Read-out in assay [6]: Alpha-fetoprotein (AFP) gene, AFP (gene 174)
The assay can be described thus: LTEA_HepaRG_AFP: Life Technologies and Expression Analysis (LTEA) Assay for Alpha-fetoprotein (AFP) gene using HepaRG (AID 2283472).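 For AC50: AFP transcript by TaqMan qRT-PCR normalized to ACTB GAPDH and POLR2A.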 The essentials:
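qRT-PCR (Fluidigm TaqMan) readout of AFP transcript, normalized to three housekeeping genes, fitted bidirectionally against 0.5% DMSO baseline. HepaRG cells received chemicals for 48 h in serum-free induction medium, top concentration 100 uM, half-log steps.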

Read-out in a further assay: BCL2L11 (gene 10018)
The assay can be described thus: LTEA_HepaRG_BCL2L11: Life Technologies and Expression Analysis (LTEA) Assay for Bcl-2 (BCL2L11) gene using HepaRG (AID 2283473). The essentials: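 Human hepatic HepaRG cultures are treated 48 h with test chemicals (maximum 100 uM, 0.5% DMSO vehicle). Expression of BCL2L11 is measured by qRT-PCR against ACTB, GAPDH and POLR2A, with activity in either direction scored relative to vehicle.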

Read-out in assay [7]: Apolipoprotein A-V (APOA5) gene, APOA5 (gene 116519)
The assay can be described thus: LTEA_HepaRG_APOA5: Life Technologies and Expression Analysis (LTEA) Assay for Apolipoprotein A-V (APOA5) gene using HepaRG (AID 2283474). The essentials: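 Concentration-response of APOA5 expression in HepaRG: eight half-log doses to 100 uM, 48 h, qRT-PCR normalized to ACTB/GAPDH/POLR2A, bidirectional fitting with 0.5% DMSO as baseline.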

Read-out in assay [8]: Apoptosis regulator Bcl-2 (Homo sapiens) (UniProt P10415)
Description: LTEA_HepaRG_BCL2: Life Technologies and Expression Analysis (LTEA) Assay for Bcl-2 gene using HepaRG (AID 2283475). The essentials:
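qRT-PCR read-out (Fluidigm TaqMan) of BCL2 transcript, normalised to three housekeeping genes, after 48 h chemical exposure of HepaRG cells; 8-point half-log series, top 100 uM, 0.5% DMSO vehicle. Gain or loss of signal fitted relative to DMSO baseline.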

Read-out in assay [9]: Bcl-2 (BAX) gene, BAX (gene 581)
Description: LTEA_HepaRG_BAX: Life Technologies and Expression Analysis (LTEA) Assay for Bcl-2 (BAX) gene using HepaRG (AID 2283470). The method in brief:
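qRT-PCR read-out of BAX mRNA, normalized to three housekeeping genes, after 48 h chemical exposure of human HepaRG cells in serum-free induction medium; eight-point half-log series, top 100 uM, 0.5% DMSO vehicle; bidirectional fit versus DMSO.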

Molecules are shown by their SMILES. The source made the active and inactive calls. Rule for the calls: active = hit-call score of the fitted dose curve at least 0.9, where 1 is the maximum; inactive = score below 0.9.

Sequence of Apoptosis regulator Bcl-2 (Homo sapiens) (P10415 whole entry, looked up): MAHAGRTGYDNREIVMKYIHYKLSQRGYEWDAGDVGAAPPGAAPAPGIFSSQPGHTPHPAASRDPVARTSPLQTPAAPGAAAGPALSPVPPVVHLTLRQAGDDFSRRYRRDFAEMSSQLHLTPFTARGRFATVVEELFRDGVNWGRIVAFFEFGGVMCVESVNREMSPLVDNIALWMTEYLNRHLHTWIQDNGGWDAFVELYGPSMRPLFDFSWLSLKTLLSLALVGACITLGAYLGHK

For the compound `CCOCCO`, the outcome in [1], in assay [2], in assay [3], in [4], in assay [5] and in assay [6] was inactive. Besides, the outcome (with BCL2L11 (gene 10018); in [7]; in assay [8]) was inactive.

`CC(=O)OCCC(C)C`: the call in [1], in assay [2], in [3], in assay [4], in [9] and in assay [5] was inactive. The compound was called inactive (in assay [6]; with BCL2L11 (gene 10018); in assay [7]; in assay [8]).

For `CC(C)CC(C)(O)C#CC(C)(O)CC(C)C` (centres undefined), the compound was classed as inactive in assay [1], in assay [2], in [3], in assay [4], in [9] and in assay [5]. The call (in assay [6]; in the assay with BCL2L11 (gene 10018); in [7]; in assay [8]) was inactive.

A word on the AC50: it is the midpoint of the concentration-response curve, whichever way the signal moves. With `O=C(CCCCCCCCc1cccnc1)N1CCC(C=C(c2ccccc2)c2ccccc2)CC1`, the compound was called inactive in assay [1], in assay [4] and in assay [5]. Further, the AC50 in [2] is 50 µM (active); in assay [3], 13.7 µM (active); in [9] it was 30.9 µM (active); in assay [6], 24.3 µM (active); with BCL2L11 (gene 10018), 27.3 µM (active); in [7] it was 29.6 µM (active). In addition, the AC50 in assay [8] was 16.6 µM (active).

`CC1=CC(=O)CC(C)(C)C1`: the result in assay [1], in assay [2], in assay [3], in assay [4], in assay [5] and in [6] was inactive. Moreover, the outcome (with BCL2L11 (gene 10018); in assay [7]; in [8]) was inactive.

Turning to `CC(C)=CCC/C(C)=C/CO`, the result in [1], in assay [2], in assay [3], in [4], in [5] and in assay [6] was inactive. Besides, the call (with BCL2L11 (gene 10018); in [7]; in [8]) was inactive.

Take `C1=CCCC=CCCC=CCC1`: the compound was called inactive in assay [1], in assay [2], in assay [3], in [4], in assay [9] and in [5]. Moreover, the call (in assay [6]; in the assay with BCL2L11 (gene 10018); in assay [7]; in assay [8]) was inactive.

For `CCOC(=O)c1ccc(C2CCC(NC[C@H](O)COc3ccc(O)c(NS(C)(=O)=O)c3)CC2)cc1` (some centres undefined), the call (in assay [1]; in [2]; in assay [4]; in assay [5]; in assay [6]; with BCL2L11 (gene 10018)) was inactive. Further, the call in assay [7] was inactive. Besides, the values for the AC50 in assay [3] and in assay [8] were 1.83 µM (active) and 2.75 µM (active), respectively.

Turning to `Nc1cccc(N)c1`, the compound was called inactive in assay [1], in [2], in [3], in assay [4], in assay [5] and in [6]. In addition, the compound was called inactive (in the assay with BCL2L11 (gene 10018); in assay [7]; in assay [8]).

Consider `Cc1ccc(O)cc1`, for which the compound was called inactive in assay [1], in [2], in assay [3], in assay [4], in [9] and in assay [5]. Further, the compound was classed as inactive (with BCL2L11 (gene 10018); in [7]; in assay [8]).

For the compound `COCCOCCOCCOC`, the compound was classed as inactive in assay [1], in assay [2], in assay [3], in assay [4], in assay [9] and in [5]. In addition, the compound was classed as inactive (in assay [6]; with BCL2L11 (gene 10018); in [7]; in assay [8]).
